High-throughput results: PubChem, several laboratories
tim23-1 inh – tim23-1 yeast growth inhibition. S. cerevisiae tim23-1 growth, BacTiter-Glo luminescence, 24 h. inhibition, % at 20 µM. 330,000 compounds, 1.3% hits;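 active means growth inhibition of the mutant yeast at or above 50%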;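 further: temperature-sensitive mutant grown at 25 °C; plate controls were DMSO-treated mutant yeast for no effect and medium wells lacking yeast for full effect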
tim10-1 inh – inhibits growth of tim10-1 mutant yeast | S. cerevisiae tim10-1 ts strain growth, BacTiter-Glo, 24 h | 330,000 compounds, 2.2% hits | inhibition, % at 20 µM;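 active means inhibition of at least 40%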;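 further: mutant grown at 25 °C; 0% = DMSO wells with yeast and 100% = wells holding no yeast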
TIM10 inh – TIM10 yeast growth inhibition. AID 463195. inhibition, % at 10 µM. 330,000 compounds, 1.4% hits. S. cerevisiae TIM10 strain growth, BacTiter-Glo luminescence, 24 h;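 active means inhibition of 40% or more at the single tested concentration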;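 further: wild-type TIM10 isogenic control strain grown at permissive 25 °C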
SKKanGAS inh – inhibitors of SKKanGAS S. pyogenes growth in kanamycin (SK-promoter or general growth effect). inhibition, % at 7.5 µM. 300,000 compounds, 1.3% hits. BacTiter-Glo, 6 h;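 active means mean replicate score, as percent of positive control median, at least 50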;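 further: strain carries kanamycin resistance gene driven by streptokinase promoter and grows in 40 µg/ml kanamycin; loss of luminescence reflects streptokinase promoter inhibition or plain growth inhibition; 0% = median of DMSO wells and 100% = positive control at its reference dose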
PfHsp90 yeast 2 – inhibits growth of yeast expressing Plasmodium falciparum Hsp90 | S. cerevisiae expressing PfHsp90, BacTiter-Glo ATP, 48 h; yeast lacking PDR1 and PDR3 efflux regulators | inhibition, % at 9.4 µM | 310,000 compounds, 0.32% hits;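 active means every replicate shows inhibition above about 80%, whatever the replicate mean, limit read from the data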;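 further: 0% = DMSO neutral controls and 100% = 20 µM radicicol positive controls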
V-ATPase pHluor – yeast V-ATPase proton transport regulation by pHLuorin | 350,000 compounds, 0.37% hits | S. cerevisiae, pHLuorin cytosolic pH fluorescence | response, % at 10 µM; in the data active means response mostly above about 7.3%, no sharp cut-off; inactive means mostly below about 5.4%; further: actives read high
tim10-1 confirm – tim10-1 yeast growth inhibition, confirmed | S. cerevisiae tim10-1 ts strain growth, BacTiter-Glo, 24 h | AID 463213 | inhibition, % at 20 µM | 7,400 compounds, 56% hits | shares compounds with tim10-1 inh;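 active means inhibition of yeast growth at or above a set limit in either of two repeat tests at 20 µM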;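 further: tim10-1 mutant grown at permissive 25 °C to find synthetic lethal compounds; 0% = DMSO yeast wells and 100% = medium wells without yeast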
* marks the source's active call; other numbers are inactive results; nt = no result shown. Compounds with a hit are over-represented: about 4.6% of the library has one in this group of screens.

SMILES	tim23-1 inh	tim10-1 inh	TIM10 inh	SKKanGAS inh	PfHsp90 yeast 2	V-ATPase pHluor	tim10-1 confirm
OCCN1CCN(CCCN2c3ccccc3Sc3ccc(Cl)cc32)CC1	-0.5	42.6*	18.7	4.2	16.1	4.1	27.5
Cc1ccc(Nc2nc(N)nc(CN3CCN(c4ccccc4)CC3)n2)cc1Cl	45.5	45.2*	21.8	87.5*	15.6	6.6	21.2
COc1ccc(NC(=O)c2sc(Cl)nc2-c2ccccc2)cc1	29.1	28.7	3.7	-9.6	-0.8	1.5	nt
CCOc1ccc(NC(=O)CN(C)C(=O)c2c(C)nn(-c3ccccc3)c2Cl)cc1OCC	6.6	0.3	-0.6	-16.1	-8.7	2.6	nt
CC(C)[C@H](NS(=O)(=O)c1ccccc1)C(=O)OCC(=O)N1N=C(c2ccc(Cl)cc2)CC1c1ccco1 (stereo partly drawn)	34.4	40.9*	19.9	16.5	-11.4	0.6	21.9
O=C(O)CC1S/C(=N/N=C/C2CC=CCC2)NC1=O (stereo not drawn)	10.7	2.9	-23.7	-0.9	-14.4	2.5	nt
OC(COCC(F)(F)C(F)(F)C(F)(F)C(F)F)Cn1c2ccc(Cl)cc2c2cc(Cl)ccc21 (stereo not drawn)	23.6	40.8*	31.5	109.9*	-47.2	-3.1	36.3*
CCOc1ccccc1-c1nc(CN2CCN(C(=O)c3ccco3)CC2)c(C)o1	39.2	40.8*	15.9	1.3	12.4	-0.4	21.9
CCCNC(=O)N1CCCC(C(=O)c2cccc(Cl)c2)C1 (stereo not drawn)	-1.6	0.1	-9.9	-6.9	-2.6	-0.9	nt
C/C(=N/NC(=O)c1ccc(Br)o1)c1cccc(NC(=O)c2ccc(F)cc2)c1	40.3	49.3*	28.8	5.1	nt	-0.8	39.5*
Cc1cc(C)cc(N=c2c([N+](=O)[O-])nn(-c3ccc4c(c3)OCCO4)n2O)c1	28.2	11.6	27.9	9.9	8.9	4.0	nt
CCC(C)c1ccc(NC(=O)c2c([N+](=O)[O-])cnn2CC)cc1 (stereo not drawn)	37.6	8.7	10.1	-1.0	14.2	0.0	nt
CCc1noc(C)c1C(=O)N(C)CC(=O)Nc1ccc(F)c(F)c1F	13.3	5.9	1.2	-6.0	nt	4.5	nt
N#Cc1cc([N+](=O)[O-])cnc1N(CCO)CCO	2.2	-7.2	3.4	10.7	18.3	-3.5	nt
Cc1cccc(NC(=S)N/N=C/c2cccc(O)c2)c1C	13.6	23.7	30.9	1.1	3.8	-0.4	nt
COCCCNC1=C(Cl)C(=O)c2ccccc2C1=O	40.6	30.1	26.6	-0.1	-1.4	3.9	nt
CCO[C@H]1OC(C(N)=O)=C[C@@H](C2CC2)[C@@H]1CCCO	9.8	5.8	11.4	2.8	nt	nt	nt
CCCCN1C(=O)C2(NNc3ccccc3O2)c2ccccc21 (stereo not drawn)	33.0	42.9*	31.2	10.9	5.9	0.6	19.2
COc1cc(C)nc(N(C)S(=O)(=O)c2ccccc2Cl)n1	22.9	42.6*	25.5	4.3	-23.3	-2.8	25.8
Cc1nc2cc(C(=O)N3c4ccccc4CC3C)ccc2s1 (stereo not drawn)	31.4	43.0*	8.2	3.2	2.8	-4.8	8.7
Cc1ccccc1CN(CC(=O)Nc1cccc([N+](=O)[O-])c1)S(=O)(=O)c1ccc(Cl)cc1	33.5	44.5*	11.9	13.8	8.5	-2.2	24.4
Cc1c(NC(=O)c2cccs2)cccc1[N+](=O)[O-]	10.6	15.2	3.1	0.0	12.3	0.1	nt
Cc1ccccc1-c1cnc2c(c1)C(=O)N([C@@H](C)CO)C[C@@H](C)[C@H](CN(C)Cc1ccccc1F)O2	nt	nt	nt	nt	nt	-0.1	nt
COc1ccc(OC)c(S(=O)(=O)N2C(C)CCCC2C)c1 (stereo not drawn)	30.2	42.5*	13.1	-3.7	3.3	-4.2	22.1
CCCOc1ccc(C(=O)N2CCN(c3ccc(N)cc3Cl)CC2)cc1	42.3	48.2*	32.5	0.8	21.0	1.7	34.8*
CCOc1ccc(OCc2ccc(C(=O)N3CCCC(C)C3)cc2)cc1 (stereo not drawn)	33.4	41.1*	6.7	-6.6	-9.5	5.3	17.1
Cc1ccn2cc(-c3cccc(S(=O)(=O)N4CCCC4)c3)nc2c1	26.8	50.0*	8.7	1.4	-50.4	-2.4	-7.4
CC(C)(C)C(=O)[C@@H]1[C@@H]2C(=O)N(C3CCCCC3)C(=O)[C@@H]2[C@H]2c3ccccc3C=CN12	26.1	40.5*	26.0	nt	4.2	0.0	25.8
COc1ccc(S(=O)(=O)N(C)C[C@@H]2OCCCC[C@@H](C)Oc3ccc(NS(=O)(=O)c4cccs4)cc3C(=O)N([C@H](C)CO)C[C@@H]2C)cc1	nt	nt	nt	nt	nt	0.2	nt
